What all share (assay): NCI-60 one-dose screen, 48 h (100 = growth as untreated, 0 = no growth, -100 = all killed)
What all share (conditions): 10 µM unless noted

Experiment [1] relates to RPMI-8226 leukemia.
The subject of experiment [2] is OVCAR-8 ovarian.
In experiment [3] the test system is OVCAR-5 ovarian.
For experiment [4], the system named is OVCAR-4 ovarian.
Experiment [5] deals with SK-OV-3 ovarian.
The test system of experiment [6] is IGROV1 ovarian.
Experiment [7] concerns OVCAR-3 ovarian.
In experiment [8] the test system is HS 578T breast.
Experiment [9] deals with NCI/ADR-RES ovarian.
Experiment [10] has as its system T-47D breast.
The subject of experiment [11] is BT-549 breast.
In experiment [12] the test system is MDA-MB-435 melanoma.
The subject of experiment [13] is SW-620 colon.
Experiment [14] deals with MCF7 breast.
The test system of experiment [15] is HCT-116 colon.
Experiment [16] has as its system HCC-2998 colon.
For experiment [17], the system named is KM12 colon.

This is part of a sample that, as a whole, favours compounds with a hit. Of some 83,000 tested, about 20% had one in any assay.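 Plates (96-well) were seeded with cells, treated with compound at one concentration, and incubated for 48 hours before percent growth was determined.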 Unmarked numbers belong to inactive results. Activity calls are given as the source filed them. The calls were made as follows: active = growth percent below 10; inactive = the rest.

`CN(C)c1ccc(/C=N\Nc2cc(=O)[nH]c3ccc(Cl)cc23)cc1`: the growth was 93.2% in experiment [1]; 93.4% in experiment [2]; 101% in experiment [3]; 121% in experiment [4]; 82.9% in experiment [5]; 75.3% in experiment [6]. In addition, the growth in experiment [7] is 108%; in experiment [8], 82.8%; in experiment [9], 99.8%; in experiment [10], 81.7%; in experiment [11] it was 85.5%; in experiment [12] it was 105%. Also, the growth in experiment [13] is 86%; in experiment [14], 81%; in experiment [15] it was 88.4%; in [16] it was 104%; in experiment [17], 104%.

As to `CNc1nc2c(s1)C(c1cc(F)ccc1F)CC(=O)N2` (stereo not drawn), the growth in [1] was 87.3%; in [2], 91.3%; in [3], 89.7%; in experiment [4], 83.2%; in [5], 71.9%; in [6], 73.7%. For the same compound, the growth in experiment [7] is 55.6%; in experiment [8], 70%; in experiment [9], 71.7%; in experiment [10], 63.6%; in experiment [11] it was 80.5%; in experiment [12], -51.6% (active). Further, the growth is 30.9% in [13]; 36.5% in experiment [14]; 53.5% in [15]; 88.1% in experiment [16]; 52.9% in [17].

Consider `O=CN(SSN(C=O)C1CCCCC1)C1CCCCC1`, for which the growth was 120% in experiment [1]; 104% in experiment [2]; 113% in [3]; 101% in [4]; 113% in experiment [5]; 100% in [6]. The growth is 107% in experiment [7]; 112% in experiment [8]; 116% in experiment [9]; 79.2% in experiment [10]; 137% in experiment [11]; 110% in [12]. The growth in [13] is 92.3%; in experiment [14], 102%; in [15], 85.9%; in experiment [16], 116%; in experiment [17], 104%.

On to `CCCCCCCCCCCCCCCCCCOc1ccccc1CC(=O)OCC[N+](CC)(CC)CC`, for which the growth in experiment [1] was -3.45% (active); in experiment [2] it was 17.7%; in experiment [3], 41%; in experiment [4], 19.1%; in experiment [5], 66.2%; in experiment [6], -26.9% (active). The growth was 31.4% in experiment [7]; 38.2% in [8]; 95.9% in experiment [9]; 23.5% in experiment [10]; 76.3% in experiment [11]; 11% in [12]. The growth in experiment [13] was 21.6%; in experiment [14] it was 12.9%; in experiment [15] it was 19.8%; in experiment [16] it was 22.5%; in experiment [17], 51.3%.

Regarding `COc1cc(Nc2nc(NCCN)nc3cc[nH]c(=O)c23)cc(OC)c1`, the growth in [1] was 80%; in [2] it was 76.3%; in experiment [3] it was 67.9%; in [4], 80.7%; in experiment [5], 51.4%; in [6] it was 57.8%. In addition, the growth in [7] was 109%; in experiment [8], 82.5%; in experiment [9] it was 98.6%; in experiment [10], 122%; in experiment [11], 66.7%; in [12] it was 69.6%. Further, the growth in experiment [13] was 64.2%; in [14], 77.2%; in experiment [15] it was 46.6%; in experiment [16], 79.3%; in experiment [17] it was 76%.

As to `Cc1oc2nc[nH]c(=O)c2c1C(=O)/C=C/c1ccc(Br)cc1`, the growth in experiment [1] was -3.59% (active); in experiment [2] it was 7.33% (active); in experiment [3], 22.3%; in experiment [4], 36%; in experiment [5], 31.5%; in experiment [6], 8.79% (active). In addition, the growth in experiment [7] was -10.9% (active); in experiment [8], 24.3%; in [9] it was -30.5% (active); in experiment [10], 4.69% (active); in experiment [11] it was 2.55% (active); in [12], 19.8%. Moreover, the growth in experiment [13] is 3.84% (active); in [14], 9.43% (active); in [15] it was -11.6% (active); in experiment [16] it was -33.9% (active); in experiment [17], -5.18% (active).

Regarding `Nc1nc(-c2cccc3ccccc23)cc2ccccc12`, the growth in [1] is 4.38% (active); in [2], 17.9%; in [3], 20.9%; in [4], 61.4%; in [5] it was 8.91% (active); in experiment [6] it was -48.5% (active). The growth in experiment [7] is -32.2% (active); in experiment [8], -4.65% (active); in experiment [9], 2.9% (active); in experiment [10] it was 43.7%; in experiment [11], 39.2%; in [12], -64.8% (active). Besides, the growth in [13] was 19.4%; in [14], 7.69% (active); in [15] it was 10.8%; in experiment [16], -5.78% (active); in experiment [17], 5.93% (active).

For the compound `COc1ccc(-c2cc3c4c(nc5ccccc5c4c2)CC(c2cc(OC)c(OC)c(OC)c2)O3)cc1` (stereo not drawn), the growth in [1] is 25.1%; in experiment [2], 32%; in experiment [3], 18.4%; in experiment [4] it was -9.24% (active); in experiment [5], 20.2%; in experiment [6] it was 52.5%. In addition, the growth in experiment [7] was 41.9%; in experiment [8], 13.2%; in [9], 41.4%; in experiment [10], 14.1%; in [11], 64.6%; in experiment [12] it was 56.4%. Besides, the growth in experiment [13] was 37.9%; in [14] it was 61.3%; in experiment [15] it was 1.01% (active); in experiment [16], 43.1%; in experiment [17] it was 60.4%.

As for `Cc1cc(O)c(C2=NN(c3ccc(S(N)(=O)=O)cc3)C(c3ccccc3O)C2)cc1Cl` (stereo not drawn), the growth in experiment [1] is 15.4%; in [2], 4.04% (active); in experiment [3], -15.1% (active); in [4], 44%; in experiment [5] it was 34.1%; in experiment [6], 0.983% (active). For the same compound, the growth was -45.8% (active) in experiment [7]; 8.33% (active) in [8]; 1.92% (active) in [9]; 21.6% in experiment [10]; 99.7% in experiment [11]; 10% in [12]. For the same compound, the growth in [13] is -0.676% (active); in experiment [14], 7.94% (active); in [15] it was -92.9% (active); in experiment [16] it was -75% (active); in [17], -60.4% (active).

The values are drawn from PubChem BioAssay (NCI).
